Data on 1 sequence can be found in patent US20060069055, “Delivery of polynucleotides” (published 2006).

NF-kB p50/p50 homodimer, sequence (P19838 1-433, one chain of several): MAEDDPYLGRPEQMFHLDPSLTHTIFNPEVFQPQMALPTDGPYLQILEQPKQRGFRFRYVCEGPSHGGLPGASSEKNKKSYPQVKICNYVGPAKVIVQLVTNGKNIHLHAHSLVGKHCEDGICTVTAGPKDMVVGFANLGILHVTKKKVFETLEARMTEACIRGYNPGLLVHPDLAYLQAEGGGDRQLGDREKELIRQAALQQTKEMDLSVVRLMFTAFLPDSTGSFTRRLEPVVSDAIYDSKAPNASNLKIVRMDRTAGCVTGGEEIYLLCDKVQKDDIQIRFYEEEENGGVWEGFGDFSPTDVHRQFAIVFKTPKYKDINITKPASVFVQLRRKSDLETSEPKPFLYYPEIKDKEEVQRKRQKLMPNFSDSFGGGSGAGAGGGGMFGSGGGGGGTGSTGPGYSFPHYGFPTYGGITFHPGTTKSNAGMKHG

The experiment has as its target NF-kB p50/p50 homodimer (Homo sapiens, UniProt P19838 P19838:1-433). Nature of the experiment: EMSA; Table 3 gives 92 for PO. Conditions: protein: extract; tags: nuclear extract of LPS-stimulated THP-1 cells; chain copies: 2 stated; dsDNA, one strand shown. From the text:
The EMSA assay was employed to characterize oligonucleotide decoys for the NF-κB transcription factor. […] Using the above modified oligonucleotides to compete for binding for the above-mentioned NF-κB family members, it was possible to compare the binding affinity of these oligonucleotides against the high affinity radiolabeled probe and each other. This assay has also enabled the design of a decoy which selectively binds particular members of the NF-κB family. By using increasing concentrations of various oligonucleotides, it was observed that, by deleting or changing targeted residues in the binding site, it was possible to specifically decrease the binding of the decoy molecule to p50/p50 homodimers, while retaining the affinity for p65/p50 and cRel/p50 heterodimers.
The NF-κB gel shift assays (EMSA) were performed as follows. A double-stranded oligonucleotide containing a consensus NF-κB binding site (5′ […].GGC 3′) (SEQ ID NO: 26) was end-labeled with γ³²P-ATP using T4 Polynucleotide Kinase (Promega). […] The dried gels were imaged and quantitated using a Typhoon 8600 Phosphorlmager (Amersham) and ImageQuant software. […]
AGTTGAGGACTTTCCAGGC had an IC50 of 96 fold molar excess.
